From PubChem BioAssay (NCI)
The panel holds about 83,000 compounds, 20% with a hit somewhere; the sample as a whole holds those more often.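 Percent growth is the endpoint: 0 to 100 indicates growth inhibition (40 means 60% inhibition), 0 means no net growth, and negative values indicate cell death.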 A number with no mark means an inactive call. Activity calls are given as the source filed them. Rule for the calls: active = growth percent below 10; inactive = the rest.

Experiments:
Assay in all cases: NCI-60 one-dose screen, 48 h (100 = growth as untreated, 0 = no growth, -100 = all killed)
Conditions in all cases: 10 µM
SK-MEL-2 melanoma = test system: SK-MEL-2 melanoma
SN12C renal = test system: SN12C renal
UO-31 renal = test system: UO-31 renal
TK-10 renal = test system: TK-10 renal
ACHN renal = test system: ACHN renal
CAKI-1 renal = test system: CAKI-1 renal
A498 renal = test system: A498 renal
CCRF-CEM leukemia = test system: CCRF-CEM leukemia
MOLT-4 leukemia = test system: MOLT-4 leukemia
SR leukemia = test system: SR leukemia
RPMI-8226 leukemia = test system: RPMI-8226 leukemia
OVCAR-8 ovarian = test system: OVCAR-8 ovarian
OVCAR-5 ovarian = test system: OVCAR-5 ovarian
OVCAR-4 ovarian = test system: OVCAR-4 ovarian
SK-OV-3 ovarian = test system: SK-OV-3 ovarian
IGROV1 ovarian = test system: IGROV1 ovarian
OVCAR-3 ovarian = test system: OVCAR-3 ovarian
HS 578T breast = test system: HS 578T breast
NCI/ADR-RES ovarian = test system: NCI/ADR-RES ovarian

SMILES | growth (SK-MEL-2 melanoma) | growth (SN12C renal) | growth (UO-31 renal) | growth (TK-10 renal) | growth (ACHN renal) | growth (CAKI-1 renal) | growth (A498 renal) | growth (CCRF-CEM leukemia) | growth (MOLT-4 leukemia) | growth (SR leukemia) | growth (RPMI-8226 leukemia) | growth (OVCAR-8 ovarian) | growth (OVCAR-5 ovarian) | growth (OVCAR-4 ovarian) | growth (SK-OV-3 ovarian) | growth (IGROV1 ovarian) | growth (OVCAR-3 ovarian) | growth (HS 578T breast) | growth (NCI/ADR-RES ovarian)
Cc1nc2scc(-c3ccc(Cl)cc3)n2c(=O)c1CCN1CCOCC1 | 105% | 94% | 57.5% | 142% | 89.4% | 84.6% | 119% | 93.6% | 78.1% | 81.4% | 93.5% | 104% | 116% | 95.1% | 94.1% | 79.2% | 104% | 106% | 108%
COc1ccc(C(=O)c2sc3nc(-c4cccs4)ccc3c2N)cc1OC | 15.7% | 62% | 45.6% | 49.4% | 64.7% | 62% | 39.4% | 34.5% | 23.3% | 14.5% | 43.4% | 53% | 82.2% | 61.2% | 70.9% | 63.3% | 45.1% | 50.4% | 37.8%
O=S(=O)(NCl)c1ccccc1 | 109% | 106% | 83.1% | 96.2% | 105% | 94.7% | 97.5% | 92.5% | 98.3% | 86% | 105% | 103% | 110% | 95.9% | 105% | 107% | 119% | 102% | 103%
O=C(CCl)N1c2ccccc2Sc2ccc3ccccc3c21 | -25.5% (active) | -49.1% (active) | -89.8% (active) | -57.7% (active) | -89.1% (active) | -52.8% (active) | -90.2% (active) | -15.1% (active) | -9.38% (active) | -11.4% (active) | -47.3% (active) | -24.2% (active) | 21% | -41.9% (active) | 17.6% | -71.2% (active) | -82.5% (active) | -0.68% (active) | -25.8% (active)
Fc1ccc2[nH]c3c(NCCCN4CCOCC4)ncnc3c2c1 | 65.7% | 63.8% | 45.9% | 12.7% | 23.9% | 25.2% | 130% | 74.7% | 83.1% | 52.1% | 46.4% | 68.3% | 85.6% | -38.6% (active) | 33.4% | 50.8% | 59.7% | 34.5% | 72.7%
CCc1ccc(-c2nnc(COc3ccc(-c4nc5cc(Cl)c(Cl)cc5[nH]4)cc3OC)o2)cc1 | 87.8% | 21.9% | 91.1% | 75.7% | 31% | 78.6% | 65.2% | 63.5% | 69.8% | 0.504% (active) | 56.9% | 28.9% | 103% | 45.9% | 96.9% | 64.5% | 65.6% | 77% | 55%
CCCN(CCC)CCCNC(=O)c1cc2c(-c3ccc(OC)c(OC)c3)nn(C)c2s1 | -31.3% (active) | 20.8% | 6.68% (active) | 55.8% | 25% | 28.5% | -0.28% (active) | -15.9% (active) | -8.08% (active) | 4.41% (active) | -10.5% (active) | 4.29% (active) | 69.5% | 22.1% | 24% | 35.5% | -10.1% (active) | 11.5% | -8.48% (active)
Brc1ccc(-c2cn3ccnc3c(-c3ccc(Br)cc3)n2)cc1 | 30.8% | 53.7% | 41.6% | 84.2% | 54.6% | 39.6% | 35.9% | 44.8% | 30.4% | 13.4% | 58.3% | 51.6% | 82.4% | 62.2% | 55.2% | 55.8% | 31.9% | 61.1% | 19.7%
N=C(N)c1ccc(-c2ccc(-c3ccccc3)s2)cc1F | -83.8% (active) | -83.6% (active) | -91.2% (active) | -95% (active) | -98.3% (active) | -81.3% (active) | -88.6% (active) | -60.9% (active) | -75.5% (active) | -11.6% (active) | -60.2% (active) | -32.9% (active) | -96.8% (active) | -57.2% (active) | -92.4% (active) | -51.2% (active) | -94.6% (active) | -41.6% (active) | -50.8% (active)
COc1ccc(-c2cc(/C=C3\C(=O)Nc4cc(Cl)ccc43)[nH]n2)cc1 | -0.387% (active) | 41.7% | 27.2% | 58.1% | 44.9% | 29.6% | 58.3% | 18.6% | 21.7% | 19.3% | 19.7% | 48.1% | 69.4% | 64.1% | 28.8% | 42.6% | -3% (active) | -4.18% (active) | 9.42% (active)
CCOCC[P+](c1ccccc1)(c1ccccc1)c1ccccc1 | 51.2% | 59% | 75.9% | 57.3% | 94.2% | 85.5% | 72% | 34.7% | 47.6% | 21.4% | 1.2% (active) | 46.5% | 76.2% | 36.4% | 60.3% | 46.9% | 33.8% | 79.1% | 100%
CC(C)C[C@H](NC(=O)Cn1ccc(Nc2ccccc2)cc1=O)B(O)O | -2.39% (active) | 47.9% | 53.9% | 13.5% | 10.1% | 45.3% | -1.76% (active) | 3.67% (active) | 1.94% (active) | 4.14% (active) | 1.74% (active) | 54.4% | 33.9% | 47.5% | 51.7% | 53.4% | -45.4% (active) | 28.9% | 111%
COc1cc(-c2nc3ccc(C)cc3[nH]2)ccc1OCC(=O)N=Nc1c(O)[nH]c2ccccc12 | -52.9% (active) | -61.8% (active) | 95.9% | 10.3% | 14% | -46.3% (active) | 75.5% | -50% (active) | -65% (active) | -36.7% (active) | -54% (active) | -72.8% (active) | -32.4% (active) | -82.2% (active) | -3.57% (active) | -27.4% (active) | -94.5% (active) | -46.8% (active) | 87.5%
COc1cccc2c1C(=O)c1c(O)c3c(c(O)c1C2=O)C[C@@](O)(C(=O)COC(=O)c1cccnc1)C[C@@H]3OC1CC(N)C(O)C(C)O1 (stereo partly drawn) | -71.1% (active) | 6.29% (active) | -40.4% (active) | -9.29% (active) | -7.12% (active) | -40.7% (active) | -56.6% (active) | 0.652% (active) | -24.8% (active) | 3.07% (active) | -29% (active) | -15.8% (active) | 6.95% (active) | 0.907% (active) | 22.5% | -12.4% (active) | -9.51% (active) | -12.8% (active) | 57%
CCN1CCN(c2ccc(Nc3ncnc4c3nnn4CCc3cc(OC)cc(OC)c3)cc2)CC1 | 110% | 93.7% | 81.3% | 114% | 106% | 102% | 65.6% | 86.4% | 88.9% | 89.2% | 91.1% | 87.5% | 86.7% | 86.7% | 101% | 111% | 99.2% | 88.2% | 92.3%
COc1ccc(-c2cc(=O)n(-c3nc4ccccc4[nH]3)[nH]2)cc1OC | 51% | 75% | 56.1% | 93.9% | 57.6% | 38.7% | 30.9% | -4.05% (active) | -32% (active) | 48.6% | 81.4% | 64.8% | 93.1% | 93.8% | 87.2% | 70.6% | 90.1% | 48.2% | 20.1%
CCc1ccc(-c2nnc(COc3ccc(-c4nc5ccccc5[nH]4)cc3OC)o2)cc1 | 96.7% | 21.7% | 56.8% | 16.7% | -13.9% (active) | 60.1% | 88.8% | 61.8% | 71.8% | -8.81% (active) | 52.1% | 40.9% | 96.6% | -36.2% (active) | 100% | 53.6% | 4.63% (active) | 14.4% | 69.2%
